Compound activity: PubChem, several laboratories
Shown are actives, neighbours in structure and some others; about 2.4% of the full set was active somewhere.
SENP7 block: SENP7 protease inhibitors, primary screen, biochemical, luminescence, uHTS. recombinant SENP7, Z-RLRGG-aminoluciferin luminescence, 40 min. Sentrin-specific protease 7 (Homo sapiens), Q9BQF6. 330,000 compounds, 1.5% hits. inhibition, % at 5 µM;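 active = inhibition above about 50% at the single test dose, limit read from the data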
Target sequence (Q9BQF6 706-1050 limits assumed): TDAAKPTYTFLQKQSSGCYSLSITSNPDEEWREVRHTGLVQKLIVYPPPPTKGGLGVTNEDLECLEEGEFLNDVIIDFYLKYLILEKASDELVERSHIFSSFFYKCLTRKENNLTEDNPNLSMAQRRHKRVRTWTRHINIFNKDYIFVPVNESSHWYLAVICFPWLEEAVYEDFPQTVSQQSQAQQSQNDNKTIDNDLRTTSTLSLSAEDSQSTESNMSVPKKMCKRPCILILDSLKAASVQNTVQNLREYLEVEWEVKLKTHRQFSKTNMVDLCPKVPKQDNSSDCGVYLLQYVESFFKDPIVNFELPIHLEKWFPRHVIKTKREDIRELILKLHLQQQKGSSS
SENP8 block-1: human SENP8 protease inhibitors, primary screen, biochemical, fluorescence, Nedd8 protein substrate, uHTS; Sentrin-specific protease 8 (Homo sapiens), Q96LD8; recombinant SENP8; inhibition, % at 20 µM; 360,000 compounds, 0.64% hits; AID 602440, 2012; in the data active = inhibition mostly above about 40%, no sharp cut-off; inactive = mostly below about 27%
SENP8 block-2: SENP8 protease inhibitors, primary screen, biochemical, luminescence | 330,000 compounds, 1.2% hits | AID 2540, 2010 | purified SENP8, Z-RLRGG-aminoluciferin cleavage | inhibition, % at 10 µM; in the data active = inhibition above about 50%
Platelet DG rel: inhibitors of platelet dense granule secretion, primary screen, cell-based, MLPCN, human platelets | 300,000 compounds, 0.22% hits | inhibition, %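 (compounds screened at 7.5 µM in platelet-rich plasma)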 | human platelet-rich plasma, SFLLRN dense granule ATP release, luminescence;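 active = mean replicate score, as percent of positive control, at or above 50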
SENP6 block: SENP6 protease inhibitors, primary screen, biochemical, luminescence, uHTS | Sentrin-specific protease 6 (Homo sapiens), Q9GZR1 | inhibition, % at 10 µM | Recombinant SENP6 catalytic domain, aminoluciferin luminescence | 330,000 compounds, 1.8% hits;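 active = inhibition above about 50% at the single tested dose, limit read from the data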
SENP8 inh conf: human SENP8 protease inhibitors, confirmation, biochemical, Nedd8 protein substrate, single concentration. shares compounds with SENP8 block-1. inhibition, % at 25 µM. 1,400 compounds, 15% hits. purified SENP8, Nedd8-AMC/pro-Nedd8 cleavage fluorescence, 30 min; in the data active = inhibition mostly above about 39%, no sharp cut-off; inactive = mostly below about 34%
Hits are given with their value; . = inactive; / = not tested or not shown.

SMILES | SENP7 block | SENP8 block-1 | SENP8 block-2 | Platelet DG rel | SENP6 block | SENP8 inh conf
CS(=O)(=O)NCc1csc(-c2ccccc2)n1 | . | 44 | . | . | . | .
CC(=O)Nc1nc2ccc(NC(=O)c3ccco3)cc2s1 | . | . | . | . | . | /
O=[N+]([O-])c1cc([N+](=O)[O-])c2n[nH]c(-c3ccccc3)c2c1 | . | 35 | . | . | . | .
CN(C)c1ccc(CNC(=O)C2(C)Cc3c(-c4ccc5c(c4)OCO5)ccnc3O2)cc1 (centres undefined) | / | . | / | / | / | /
Cc1ccc(S(=O)(=O)N2CCOCC2)cc1C(=O)OCC(=O)N1CCc2ccccc2C1 | / | 51 | / | . | / | .
O=c1c2ccccc2c(C=NCc2ccccn2)c(O)n1-c1ccccc1 | . | 26 | . | . | . | .
Cc1oc2cc([N+](=O)[O-])c(O)c([N+](=O)[O-])c2c1C(=O)c1ccc(Cl)cc1 | . | 42 | . | . | . | .
CCOC(=O)c1cccc(NC(=O)Nc2ccc(OCC)cc2)c1 | . | . | . | . | . | /
Cc1ccc(C2=N/C(=C\c3cccs3)C(=O)N2Nc2ccccc2)cc1 | . | 42 | . | . | . | .
COc1cccc(Cn2c(C(C)n3c(-c4cnccn4)nc4ccccc43)nc3ccccc32)c1 (centres undefined) | / | . | / | / | / | /
COc1ccc(CNC(=O)c2ccc3c(c2)NC(=O)C(C)S3)cc1 (centres undefined) | . | . | . | . | . | /
COc1ccccc1C(=O)N1CCN(S(=O)(=O)c2ccccc2)CC1 | . | 46 | . | . | . | .
CC(/C=C/C(=O)c1ccc(C)cc1)=C\c1ccccc1 | . | 46 | . | . | . | .
O=C(Cn1cnc2ccccc21)N/N=C/C(Br)=C/c1ccccc1 | . | . | . | . | . | /
Cc1cnc(C=NNC(N)=S)c2cccc(N)c12 | / | 82 | / | / | / | 43
CCC(C)(C)C1CCC(=NNC(=S)Nc2ccccc2)CC1 (centres undefined) | . | 45 | . | . | . | .
Cc1ccsc1/C=N/NC(=O)CO | . | . | . | . | . | /
CCN(CC)S(=O)(=O)c1ccc(/C=C/C(=O)Nc2ccc(N3CCOCC3)cc2)cc1 | . | 42 | . | . | . | .
O=C(CSc1cn(Cc2ccccc2)c2ccccc12)N1CCOCC1 | . | . | . | . | . | /
CC(C)[C@@H](C(=O)N[C@@H](C(=O)O)c1ccccc1)N1C(=O)N2CCc3c([nH]c4ccccc34)[C@@]2(C)C1=O | . | 44 | . | . | . | .
Cc1[nH]n(-c2ccc(F)cc2)c(=O)c1/C=N/c1sc2c(c1C#N)CCCC2 | . | 48 | . | . | . | .
Cc1cccc(N2CC(C(=O)NCCC3=CCCCC3)CC2=O)c1C (centres undefined) | . | . | . | . | . | /
O=C(NC1CCOCC1)C1CCC(=O)N(CCc2cccc(F)c2)C1 (centres undefined) | . | . | . | . | . | /
CCOc1[nH]n(-c2ccccc2)c(=O)c1C=Nc1ccc(C(=O)OC)cc1 | . | 53.5 | . | . | . | .
Cc1[nH]n(-c2ccc(Cl)cc2)c(=O)c1C=Nc1ccc(S(=O)(=O)N2CCOCC2)cc1 | . | 47.1 | . | . | . | .
SMILES | SENP7 block | SENP8 block-1 | SENP8 block-2 | Platelet DG rel | SENP6 block | SENP8 inh conf
O=C(/C=C/NCc1cccnc1)c1ccc(-c2ccccc2)cc1 | . | . | . | . | . | /
Nc1ccc(Br)c2c1C(=O)c1ccccc1C2=O | . | / | . | . | . | /
Cc1cc(C)c(NC(=O)c2ccc(CN3CCc4ccccc4C3)cc2)c(C)c1 | . | 45 | . | . | . | .
COc1cccc(OC)c1C(=O)NC(=S)N1CCCCC1c1cccnc1 (centres undefined) | . | 52 | . | . | . | .
COc1ccc(NS(=O)(=O)NC(=O)c2c(C)n(C)c3ccccc23)cc1 | . | 39.1 | . | . | . | .
CCOc1ccc(N2Nc3n[nH]c(N)c3N2)cc1 | . | 49 | . | . | . | .
CCOC(=O)N1CCN(c2ccc(Cl)cc2)CC1 | . | . | . | . | . | /
CCC(C)(C)NC(=O)C(C(C)C)N(CC1CCCO1)C(=O)CNS(=O)(=O)c1ccccc1 (centres undefined) | . | . | . | . | . | /
NC(=O)c1c(NC(=O)c2ccc([N+](=O)[O-])o2)sc2c1CCCC2 | . | . | . | . | . | /
